PubChem BioAssay (Tox21)
Inconclusive results are not listed. A call without a number means that no potency is given here. Active and inactive are the calls of the source. The call rests on the fitted dose curve; in most records, active means well fitted cell-killing curve with a large enough effect in the repeat runs; inconclusive means weak or mixed curves, or effect the other way; inactive means flat fitted curve, though single readings scatter.

Experiment: qHTS RealTime-Glo MT Cell Viability Assay in HepG2 cells - 0 hour (AID 1224889); further: nearly all actives have a fitted effect of over 50% in size
Settings: RealTime-Glo luminescence; series mostly up to 76.8 µM
Description: U.S. Tox21 Program National Center for Advancing Translational Sciences [NCATS] NIH Chemical Genomics Center [NCGC] U.S. Environmental Protection Agency [EPA] National Institutes of Environmental Health Sciences [NIEHS] National Toxicology Program [NTP] U.S. Food and Drug Administration [FDA] Tox21 Assay Overview: Measure of cell viability is critical in the cell-base assay. Analysis of cell viability is necessary for the characterization of cell responses to cytotoxic drugs and environmental stress. A RealTime-Glo MT Cell Viability Assay to monitor cell viability in real time of continues cell culture during 40 hours of compound treatment was used to screen Tox21 10K library compounds in HepG2 cells. The RealTime-Glo MT Cell Viability Assay is a nonlytic, homogeneous, bioluminescent method to measure cell viability in real time using a simple, plate-based method. The assay involves adding NanoLuc luciferase and a cell-permeant prosubstrate to cells in culture. Viable cells reduce the proprietary prosubstrate to generate a substrate for NanoLuc luciferase. This substrate diffuses from cells into the surrounding culture medium, where it is rapidly used by the NanoLuc Enzyme to produce a luminescent signal. The signal correlates with the number of viable cells, making the assay well suited for cytotoxicity studies.
Tox21 Assay Protocol Summary: The mixture of HepG2 cell suspension and reagents were dispensed at 600cells/6 ul/well in 1536-well tissue culture treated black solid bottom plates using a Multidrop dispenser. After the assay plates were incubated at a 37 C/5% CO2 incubator for 5 hours, 23 nL of compounds dissolved in DMSO, positive and negative controls was transferred to the assay plate by a pintool work station. The plates were incubated at 37 C for 40 hours. The luminescence intensity were measured at 0h, 8h, 16h, 24h, 32h and 40h time points using ViewLux plate reader during compound treatment.

| Structure (SMILES) | Potency | activity change, negative = cytotoxicity |
| --- | --- | --- |
| CC(C)(O)CCc1ccccc1 | inactive | – |
| O=C(O)CCC(=O)OC[C@@H](NC(=O)C(Cl)Cl)[C@H](O)c1ccc([N+](=O)[O-])cc1 | inactive | – |
| O=C1c2ccccc2C(=O)c2c(O)ccc(O)c21 | inactive | – |
| CC(C)N=C=NC(C)C | inactive | – |
| N[C@@H](Cc1cc(I)c(O)c(I)c1)C(=O)O | inactive | – |
| CC[C@H]1OC(=O)[C@H](C)[C@@H](O[C@H]2C[C@@](C)(OC)[C@@H](O)[C@H](C)O2)[C@H](C)[C@@H](O[C@@H]2O[C@H](C)C[C@H](N(C)C)[C@H]2O)[C@](C)(O)C[C@@H](C)CN(C)[C@H](C)[C@@H](O)[C@]1(C)O | inactive | – |
| [Cl][Nd]([Cl])[Cl] | inactive | – |
| CCCCCCC(O)CCOC(C)=O (stereo not given) | inactive | – |
| Nc1cccc2c(N)cccc12 | inactive | – |
| CCCCCCCCCCCCCCCCCC(=O)OCC(CC)CCCC (stereo not given) | inactive | – |
| CC(C)COC(=O)c1ccc(O)cc1 | inactive | – |
| O=[N+]([O-])C1(Br)COCOC1 | inactive | – |
| O=C1NC(=O)c2cccc3cccc1c23 | inactive | – |
| C=C(C)c1ccccc1 | inactive | – |
| CC(=O)NNC(C)=O | inactive | – |
| O=C(c1ccccc1)c1ccc(O)cc1 | inactive | – |
| CCCCCCCC(=O)OCCCCCC | inactive | – |
| COc1ccc(CCN(C)CCCN2CCc3cc(OC)c(OC)cc3CC2=O)cc1OC | inactive | – |
| COc1ccc(-n2nc(C(F)F)cc2-c2ccc(S(C)=O)cc2)cc1 (stereo not given) | inactive | – |
| CCOC(=O)Oc1ccc(CCNC(=O)[C@H](CCSC)NC(C)=O)cc1OC(=O)OCC | inactive | – |

| Structure (SMILES) | Potency | activity change, negative = cytotoxicity |
| --- | --- | --- |
| O=C(c1ccccc1)C1CCC1 | inactive | – |
| CC[C@H]1OC(=O)[C@H](C)[C@@H](O[C@H]2C[C@@](C)(OC)[C@@H](O)[C@H](C)O2)[C@H](C)[C@@H](O[C@@H]2O[C@H](C)C[C@H](N(C)C)[C@H]2O)[C@](C)(O)C[C@@H](C)C(=O)[C@H](C)[C@@H](O)[C@]1(C)O | inactive | – |
| CCNc1nc(N)nc(Cl)n1 | inactive | – |
| CCCCCC | inactive | – |
| COc1cc(NC(C)CCCN)c2ncccc2c1 (stereo not given) | inactive | – |
| C1=CCC2CC=CC2C1 (stereo not given) | inactive | – |
| CCCCOCCOC(=O)c1cccnc1 | inactive | – |
| CC(C)CC(O)CC(C)C | inactive | – |
| Cc1ccc(Cl)cc1N | inactive | – |
| CC(=O)NCCO | inactive | – |
| CCCCCc1ccco1 | inactive | – |
| Nc1c(Cl)cc(Cl)cc1[N+](=O)[O-] | inactive | – |
| O=C(Nc1ccc(C(=O)O)c(O)c1)c1ccccc1 | inactive | – |
| O=CNNC=O | inactive | – |
| CC1=CC[C@@H]2C[C@H]1C2(C)C | – | -1.11% [at 15.8 µM] (inactive) |
| O=C1OC[C@H](Cc2cccc(O)c2)[C@H]1Cc1cccc(O)c1 | inactive | – |
| O=S(=O)(Cl)c1c(Cl)cccc1Cl | inactive | – |
| CCc1ccc(C)cc1 | inactive | – |
| C=CCOC(=O)COCCC(C)C | inactive | – |
| CNCc1ccc(NC(=O)c2c[nH]c3c2C(=O)CCC3)cc1 | inactive | – |
